This is an account of results in PubChem BioAssay (NCI).

About 83,000 compounds went through this panel and 20% of them were active in at least one assay; those are over-represented in the sample as a whole.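 Percent growth is the endpoint: 0 to 100 indicates growth inhibition (40 means 60% inhibition), 0 means no net growth, and negative values indicate cell death.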 A number with no mark means an inactive call. Activity calls are given as the source filed them. The calls were made as follows: active = growth percent below 10; inactive = the rest.

Among the test systems are NCI-H23 lung; NCI-H226 lung; HOP-62 NSCLC; NCI-H460 lung; HOP-92 NSCLC; NCI-H522 lung; A549/ATCC NSCLC; 786-0 renal; COLO 205 colon; DU-145 prostate; K-562 leukemia; MALME-3M melanoma; MDA-MB-231 breast; RXF 393 renal; SF-268 CNS; SF-295 CNS; SF-539 CNS; UACC-257 melanoma; M14 melanoma.
What all share (assay): NCI-60 one-dose screen, 48 h (100 = growth as untreated, 0 = no growth, -100 = all killed)
Holding throughout (conditions): 10 µM unless noted

Turning to `C/C=C/C1=CN2C(=O)c3cc(OC4OC(C)C(NC)C(C)(O)C4O)c(C)cc3N=C[C@@H]2C1` (stereo partly specified), the growth in the assay on NCI-H23 lung is -31.7% (active); in the assay on NCI-H226 lung, 6.1% (active); in the assay on HOP-62 NSCLC, -8.97% (active); in the assay on NCI-H460 lung, -18.4% (active); in the assay on HOP-92 NSCLC, 2.06% (active); in the assay on NCI-H522 lung, -12.7% (active). Moreover, the growth in the assay with A549/ATCC NSCLC is 7.17% (active); in the assay with 786-0 renal it was 0.564% (active); in the assay on COLO 205 colon, -42.4% (active); in the assay with DU-145 prostate it was -18.6% (active); in the assay with K-562 leukemia, 5.83% (active); in the assay on MALME-3M melanoma, -43% (active). The growth with MDA-MB-231 breast is 15.7%; with RXF 393 renal, -44.9% (active); with SF-268 CNS it was -28.8% (active); in the assay on SF-295 CNS it was -23.1% (active); in the assay with SF-539 CNS, -44.9% (active); in the assay with UACC-257 melanoma, -1.62% (active). Moreover, the growth with M14 melanoma is -60.5% (active).
Consider `COc1ccc(-c2[nH]nc(N)c2-c2cc(OC)c3c(c2)OCO3)cc1`, for which the growth with NCI-H23 lung is 63.4%; in the assay on NCI-H226 lung, 84.9%; in the assay on HOP-62 NSCLC, 59.8%; with NCI-H460 lung it was 33.1%; with HOP-92 NSCLC, 69.7%; with NCI-H522 lung, -21% (active). Also, the growth in the assay with A549/ATCC NSCLC was 52%; in the assay with 786-0 renal it was 77.6%; in the assay on COLO 205 colon it was 61.3%; in the assay on DU-145 prostate, 92.3%; in the assay with K-562 leukemia it was 22.4%; in the assay on MALME-3M melanoma, 46.9%. The growth is 43% with MDA-MB-231 breast; 95.9% with RXF 393 renal; 64.9% with SF-268 CNS; 53.9% in the assay on SF-295 CNS; 59.3% with SF-539 CNS; 79.3% in the assay with UACC-257 melanoma. In addition, the growth in the assay with M14 melanoma was 22.1%.
Turning to `CCCCCCCCCCCCNC(=O)[C@H]1CSC(c2cc(Br)cs2)N1` (stereo partly specified), the growth in the assay with NCI-H23 lung is 18.1%; in the assay on NCI-H226 lung it was 10.4%; in the assay with HOP-62 NSCLC, -97.5% (active); with NCI-H460 lung it was -48.4% (active); in the assay on HOP-92 NSCLC, 61.7%; in the assay on NCI-H522 lung, -1.62% (active). In addition, the growth in the assay on A549/ATCC NSCLC was 71%; with 786-0 renal, 38.3%; in the assay on COLO 205 colon it was 108%; with DU-145 prostate, -48.2% (active); with K-562 leukemia, -47.2% (active); with MALME-3M melanoma, 13.1%. In addition, the growth in the assay with MDA-MB-231 breast is -77.9% (active); in the assay on RXF 393 renal, -60% (active); with SF-268 CNS it was -72.4% (active); in the assay on SF-295 CNS, 36%; in the assay with SF-539 CNS, -66.3% (active); with UACC-257 melanoma, -22.3% (active). Moreover, the growth in the assay on M14 melanoma was -83.5% (active).
In the case of `COc1ccc2c(c1)[nH]c(=O)c1c3cc(OC)ccc3cn21`, the growth in the assay with NCI-H23 lung is 41.4%; with NCI-H226 lung, 30.1%; with HOP-62 NSCLC, 20%; in the assay on NCI-H460 lung, -33% (active); in the assay on HOP-92 NSCLC, 45.1%; in the assay on NCI-H522 lung it was 13%. Also, the growth was -2.59% (active) with A549/ATCC NSCLC; 28.7% in the assay with 786-0 renal; -14.1% (active) in the assay with COLO 205 colon; 0.89% (active) in the assay with DU-145 prostate; 25.6% in the assay on K-562 leukemia; 60.4% in the assay on MALME-3M melanoma. Also, the growth is 0.629% (active) in the assay on MDA-MB-231 breast; -39.9% (active) in the assay with RXF 393 renal; -3.31% (active) with SF-268 CNS; -18% (active) in the assay with SF-295 CNS; 7.14% (active) with SF-539 CNS; 72.5% with UACC-257 melanoma. In addition, in the assay on M14 melanoma, the growth was 25.4%.
Regarding `COc1cc(-c2nc(-c3nc4ccc(Cl)cc4[nH]3)cc3c2[nH]c2ccccc23)cc(OC)c1OC`, the growth is 71.5% in the assay with NCI-H23 lung; 73.2% with NCI-H226 lung; 83.7% with HOP-62 NSCLC; 73.8% in the assay with NCI-H460 lung; 51.8% in the assay on HOP-92 NSCLC; 39.7% with NCI-H522 lung. Besides, the growth with A549/ATCC NSCLC is 59.2%; in the assay on 786-0 renal it was 81%; in the assay with COLO 205 colon it was 84.6%; in the assay with DU-145 prostate, 86.8%; in the assay on K-562 leukemia it was 54.1%; with MALME-3M melanoma, 92.7%. The growth in the assay on MDA-MB-231 breast was 4.62% (active); with RXF 393 renal it was 63.5%; in the assay on SF-268 CNS, 68%; in the assay with SF-295 CNS, 61.3%; in the assay on SF-539 CNS, 67.3%; in the assay with UACC-257 melanoma, 100%. Moreover, the growth in the assay on M14 melanoma is 71.7%.
For the compound `C=C[C@@H]1C[C@H](O)Cc2ccccc2N1`, the growth in the assay with NCI-H23 lung is 104%; in the assay with NCI-H226 lung it was 111%; in the assay on HOP-62 NSCLC, 99.2%; in the assay with NCI-H460 lung it was 107%; in the assay on HOP-92 NSCLC it was 137%; in the assay with NCI-H522 lung, 121%. Further, the growth was 95.4% with A549/ATCC NSCLC; 112% in the assay with 786-0 renal; 117% with COLO 205 colon; 115% in the assay on DU-145 prostate; 113% in the assay on MALME-3M melanoma; 101% in the assay on MDA-MB-231 breast. Besides, the growth was 120% with RXF 393 renal; 107% with SF-268 CNS; 109% in the assay on SF-295 CNS; 101% in the assay with SF-539 CNS; 104% in the assay on UACC-257 melanoma; 108% with M14 melanoma.
`COc1cc(NC(=O)SC2=NCCS2)cc(OC)c1`: the growth with NCI-H23 lung is 95%; with NCI-H226 lung, 98.7%; in the assay with HOP-62 NSCLC, 108%; in the assay with NCI-H460 lung, 101%; with HOP-92 NSCLC, 84.7%; with NCI-H522 lung, 86.4%. Also, the growth in the assay on A549/ATCC NSCLC is 101%; in the assay with 786-0 renal, 101%; in the assay with COLO 205 colon it was 109%; in the assay with DU-145 prostate it was 101%; in the assay with K-562 leukemia, 93.6%; in the assay with MALME-3M melanoma, 102%. The growth with MDA-MB-231 breast is 110%; in the assay on RXF 393 renal, 120%; in the assay with SF-268 CNS, 106%; in the assay with SF-295 CNS it was 113%; with SF-539 CNS, 90.6%; in the assay on UACC-257 melanoma, 104%. For the same compound, in the assay with M14 melanoma, the growth is 103%.
Turning to `CC12CCC3C4(C)COC(c5ccccc5Cl)OC4CCC3(C)C1CC(C1=CCOC1=O)O2` (stereo unspecified), the growth in the assay with NCI-H23 lung is 52.7%; in the assay with NCI-H226 lung it was 59.5%; in the assay on HOP-62 NSCLC, 78.3%; in the assay on NCI-H460 lung, 44.1%; with HOP-92 NSCLC, 85.7%; in the assay with NCI-H522 lung, 59.4%. In addition, the growth is 64.1% in the assay on A549/ATCC NSCLC; -89.9% (active) in the assay with 786-0 renal; 45% with COLO 205 colon; 83.9% with DU-145 prostate; 23.9% with K-562 leukemia; 90.6% with MALME-3M melanoma. The growth in the assay on MDA-MB-231 breast is 71.7%; in the assay with RXF 393 renal it was 80.4%; in the assay with SF-268 CNS it was 70.1%; with SF-295 CNS, 64.3%; in the assay with SF-539 CNS, 84.7%; in the assay with UACC-257 melanoma, 49.3%. Further, in the assay with M14 melanoma, the growth was 65.9%.
